± gives the uncertainty stated by the source.
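Further: viable cell number estimated from Alamar Blue fluorescence read at 560/90, part of a single-dose primary screen of an FDA-approved drug library.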

This assay relates to U87. As to the kind of experiment: cell viability relative to vehicle control; higher = less growth inhibition (less active). Conditions: 10 µM; 72 h.
With `CC(C)/N=c1\cc2n(-c3ccc(Cl)cc3)c3ccccc3nc-2cc1Nc1ccc(Cl)cc1`, the cell viability (in general, a read-out of living cells in per cent, often relative to untreated cells) is 51.3 ± 3%.
As to `N[C@@H]1CONC1=O`, the cell viability turned out to be 96.3 ± 5%.
For `O=C(O[C@@H]1Cc2c(O)cc(O)cc2O[C@@H]1c1cc(O)c(O)c(O)c1)c1cc(O)c(O)c(O)c1` [Epigallocatechin gallate] the value was 77.8 ± 4.2%; for `CC(=O)CCCCn1cnc2c1c(=O)n(C)c(=O)n2C`, 105 ± 1.2%.
In the case of `CCN(CC)C(=O)C1(c2ccccc2)CC1CN` (stereo not given) [Milnacipran] it was 102 ± 1.5%; in that of `CCc1ccc(CCOc2ccc(CC3SC(=O)NC3=O)cc2)nc1` (stereo not given), 105 ± 3.6%.
For `CC1(C)C[C@@H]1C(=O)N/C(=C\CCCCSC[C@H](N)C(=O)O)C(=O)O` the value was 129 ± 3.1%.
For the compound `NNCCc1ccccc1`, the cell viability came out at 104.4 ± 0.9%.
For `CC(C)(C)NC(=O)[C@H]1CC[C@H]2[C@@H]3CC[C@H]4NC(=O)C=C[C@]4(C)[C@H]3CC[C@]12C` the value was 104.8 ± 0.76%; for `Clc1ccc(CO/N=C(\Cn2ccnc2)c2ccc(Cl)cc2Cl)c(Cl)c1`, 103 ± 3.9%.
`COc1cc(C)c(Cc2cnc(N)nc2N)cc1OC`: the cell viability worked out at 100 ± 1.7%.
For `CCS(=O)(=O)CCn1c([N+](=O)[O-])cnc1C` the value was 101 ± 1.7%.
As for `CC(=O)N1CCN(c2ccc(OCC3COC(Cn4ccnc4)(c4ccc(Cl)cc4Cl)O3)cc2)CC1` (stereo not given) [Ketoconazole], the cell viability came to 94.3 ± 13%.
Turning to `OCCN1C[C@H](O)[C@@H](O)[C@H](O)[C@H]1CO`, the cell viability was determined as 123 ± 2.4%.
In the case of `COc1cccc2c1C(=O)c1c(O)c3c(c(O)c1C2=O)C[C@@](O)(C(=O)CO)C[C@@H]3O[C@H]1C[C@H](N)[C@@H](O)[C@H](C)O1` it was 23.3 ± 0.39%; in that of `CC1=Nc2ccc(Cl)cc2S(=O)(=O)N1`, 101 ± 1.6%.
For `Cc1nc2ccccn2c(=O)c1CCN1CCC(C(=O)c2ccc(F)cc2)CC1` the value was 97.4 ± 1.5%; for `NC1CCN(c2nc3c(cc2F)c(=O)c(C(=O)O)cn3-c2ccc(F)cc2F)C1` (stereo not given), 98.01 ± 0.56%.
For `CCCCc1nc(Cl)c(CO)n1Cc1ccc(-c2ccccc2-c2nnn[nH]2)cc1` [LOSARTAN Potassium] the value was 107 ± 1.9%; for `CC(c1cc2ccccc2s1)N(O)C(N)=O` (stereo not given), 104.1 ± 1%; for `COc1ccccc1N1CCN(CC(O)COc2cccc3ccccc23)CC1` (stereo not given), 99.6 ± 1.9%.
Regarding `CCOC(=O)c1ncn2c1CN(C)C(=O)c1cc(F)ccc1-2`, the cell viability was 103 ± 1.8%.
In the case of `O=C(O)CCNC(=O)c1ccc(/N=N/c2ccc(O)c(C(=O)O)c2)cc1` it was 99.6 ± 1.4%; in that of `Nc1c2c(nc3c1CCC3)CCCC2`, 97.1 ± 5.7%.
For the compound `Nc1nc2ccc(Cl)cc2c2nc(-c3ccco3)nn12`, the cell viability came to 93.4 ± 5.3%.
